High-throughput results as filed in PubChem BioAssay.
tim10-1 inh: growth inhibitors of tim10-1 mutant yeast, primary screen, luminescence, uHTS. S. cerevisiae tim10-1 ts strain growth, BacTiter-Glo, 24 h. actives 2.2% (n = 330,000). inhibition, % at 20 µM;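 active means inhibition of at least 40%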;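 further: mutant grown at 25 °C; 0% = DMSO wells with yeast and 100% = wells holding no yeast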
MPTP block: mitochondrial permeability transition pore inhibitors, primary screen, biochemical, isolated mouse mitochondria, absorbance | Ca2+ swelling absorbance, 30 min | inhibition, % at 10 µM | actives 1.4% (n = 360,000);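 active means inhibition of 50% or more, scaled per plate between neutral and stimulator controls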;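 further: 0% = DMSO wells given calcium and 100% = 1 mM EGTA wells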
TIM10 inh: growth inhibitors of isogenic TIM10 control yeast, primary screen, counter-screen for tim10-1 yeast inhibitor project, luminescence, uHTS. S. cerevisiae TIM10 strain growth, BacTiter-Glo luminescence, 24 h. inhibition, % at 10 µM. actives 1.4% (n = 330,000). AID 463195, 2010;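 active means inhibition of 40% or more at the single tested concentration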;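 further: wild-type TIM10 isogenic control strain grown at permissive 25 °C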
tim23-1 inh: growth inhibitors of tim23-1 mutant yeast, primary screen, luminescence, uHTS; S. cerevisiae tim23-1 growth, BacTiter-Glo luminescence, 24 h; inhibition, % at 20 µM; actives 1.3% (n = 330,000);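 active means growth inhibition of the mutant yeast at or above 50%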;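 further: temperature-sensitive mutant grown at 25 °C; plate controls were DMSO-treated mutant yeast for no effect and medium wells lacking yeast for full effect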
Mdm2 MdmX PPI: inhibitors of human Mdm2-MdmX association, primary screen, cell-based, luminescence, split luciferase, SaOS-2, uHTS; Protein Mdm4 (Homo sapiens) + E3 ubiquitin-protein ligase Mdm2 (Homo sapiens), …; inhibition, % at 8 µM; SaOS-2 split-luciferase Mdm2/MdmX complementation; actives 3% (n = 330,000);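 active means inhibition of at least 50% at 8 µM in the primary screen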
Target sequence (O15151 whole entry, looked up): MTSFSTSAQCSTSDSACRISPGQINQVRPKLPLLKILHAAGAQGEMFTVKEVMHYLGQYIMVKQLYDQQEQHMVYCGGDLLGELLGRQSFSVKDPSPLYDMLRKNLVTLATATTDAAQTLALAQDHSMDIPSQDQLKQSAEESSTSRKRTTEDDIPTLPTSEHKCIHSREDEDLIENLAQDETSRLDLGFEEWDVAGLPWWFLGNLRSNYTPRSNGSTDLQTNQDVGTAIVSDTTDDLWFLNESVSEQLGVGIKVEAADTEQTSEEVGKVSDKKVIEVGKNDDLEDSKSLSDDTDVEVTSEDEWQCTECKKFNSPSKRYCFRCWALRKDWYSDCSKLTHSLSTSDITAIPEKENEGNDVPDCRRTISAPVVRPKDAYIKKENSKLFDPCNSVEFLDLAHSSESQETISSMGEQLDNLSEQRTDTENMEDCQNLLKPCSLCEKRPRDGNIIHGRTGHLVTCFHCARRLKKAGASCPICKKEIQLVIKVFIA
Target sequence (Q00987 whole entry, looked up): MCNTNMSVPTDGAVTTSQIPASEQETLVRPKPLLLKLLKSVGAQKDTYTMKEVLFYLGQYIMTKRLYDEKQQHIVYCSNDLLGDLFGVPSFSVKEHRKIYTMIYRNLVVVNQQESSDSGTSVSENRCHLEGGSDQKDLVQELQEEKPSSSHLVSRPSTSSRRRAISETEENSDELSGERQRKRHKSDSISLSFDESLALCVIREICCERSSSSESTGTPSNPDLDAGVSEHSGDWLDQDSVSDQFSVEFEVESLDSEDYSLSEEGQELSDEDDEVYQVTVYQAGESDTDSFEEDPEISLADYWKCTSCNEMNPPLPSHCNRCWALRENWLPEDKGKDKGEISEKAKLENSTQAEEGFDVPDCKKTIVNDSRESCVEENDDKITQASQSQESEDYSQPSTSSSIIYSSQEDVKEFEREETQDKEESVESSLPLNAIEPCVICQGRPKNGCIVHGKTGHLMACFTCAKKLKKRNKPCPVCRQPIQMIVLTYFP
Mdm2 MdmX conf: Mdm2-MdmX complex disruptors, retested hits, confirmation, luminescence, single concentration | AID 489028, 2010 | inhibition, % at 8 µM | actives 55% (n = 10,000) | Mdm2-MdmX binding, luminescent assay | shares compounds with Mdm2 MdmX PPI; in the data active means inhibition above about 40%
FLuc counter: full-length luciferase signal inhibition, confirmation, counter-screen for Mdm2/MdmX interaction inhibitor project, cell-based, single concentration, SaOS-2. shares compounds with Mdm2 MdmX PPI. SaOS-2 full-length luciferase counterscreen, luminescence. inhibition, % at 8 µM. actives 77% (n = 6,200). AID 504607, 2011;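 active means mean inhibition at 8 µM reaching about 37%, which flags the compound as non-specific, limit read from the data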;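 further: p53-null SaOS-2 cells with luciferase driven by a doxycycline-inducible promoter; compound on cells about two nights before reading with doxycycline added after day one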
The depositor's hits bear a star; · = no result given. Sampled rows, rich in hits. Any-hit rate of the full collection: about 6.3%.

SMILES	tim10-1 inh	MPTP block	TIM10 inh	tim23-1 inh	Mdm2 MdmX PPI	Mdm2 MdmX conf	FLuc counter
Cc1n[nH]c(C)c1N=Nc1cc(Cl)ccc1Cl	34.5	6.1	35.8	37.2	52.1*	39.6	38.6*
Cc1ccc(OCc2ccc(C(=O)N3CCOCC3)cc2)cc1C	10.6	-1.2	2.6	12.8	-91.5	·	·
COc1ccc2nc(Sc3c([N+](=O)[O-])nc(C)n3Cc3ccccc3)[nH]c2c1	32.6	·	32.8	31.6	48.9	·	·
CCN1CCc2c(sc(NC(=O)c3ccc(S(=O)(=O)N4CCOCC4)cc3)c2C(=O)OC)C1	9.4	-2.1	9.0	4.4	63.9*	29.9	·
O=C1N[C@@H](Cc2c[nH]c3ccccc23)COC(=O)[C@@H](Cc2ccc(F)cc2)C/C=C\C[C@H]1CC(=O)N(CCO)Cc1ccccc1	-12.1	0.8	10.7	-4.8	51.4*	19.9	·
NC(=O)c1ccc(NC(=O)C#Cc2ccccc2)cc1	25.2	-0.4	25.5	17.4	85.1*	77.1*	51.2*
COc1ccc(NC(=O)c2nc(C)c(C3(C)CC(c4ccccc4)=NO3)s2)cc1 (centres undefined)	-39.2	0.1	-29.5	-4.0	59.3*	57.6*	71.7*
COc1ccc(-c2csc3ncn(-c4ccc(C)cc4)c(=O)c23)cc1OC	32.4	-0.5	34.9	35.7	-8.8	·	·
O=[N+]([O-])c1ccc(/C=N/Nc2nc(-c3ccccc3)c3cc(Br)ccc3n2)o1	-17.0	2.3	27.9	18.9	33.7	·	·
COc1ccc(/C=N\NC(=O)c2sccc2C)cc1Cn1nc(C)cc1C	35.9	1.2	5.4	38.1	59.0*	63.9*	73.0*
O=C(Cn1cnc2sc(-c3ccccc3)cc2c1=O)NCc1ccccc1	10.9	-0.2	-15.6	-1.2	77.5*	55.8*	56.0*
CCOC(=O)c1c(NC(=O)CSc2nc3ccccc3c(=O)n2-c2ccc(F)cc2)sc(C(C)=O)c1C	8.5	1.8	9.0	-13.1	39.0	·	·
Cc1c(CCOC(=O)CC23CC4CC(CC(C4)C2)C3)sc[n+]1CC(=O)c1ccc(Br)cc1	26.5	1.0	17.2	11.5	51.1*	-2.0	·
COc1ccc(C2=Nn3c(nnc3-c3ccccc3OC)SC2)cc1OC1CCOC1 (centres undefined)	13.3	-1.6	7.2	22.3	71.1*	73.3*	95.3*
Cc1nc(-c2ccc(F)cc2)c(CC(=O)N(C)CC(=O)Nc2ccc(Cl)c(C(F)(F)F)c2)s1	·	5.1	·	·	·	·	·
CC(C)C[C@@H](CN)NC(=O)c1nc[nH]c1C(=O)N[C@@H](CC(C)C)C(=O)CNC[C@H](C)NC(=O)c1nc[nH]c1C(=O)N[C@@H](CC(C)C)C(=O)O	·	-0.3	·	·	·	·	·
COc1cccc2sc(N(CCCN(C)C)C(=O)c3ccc(S(=O)(=O)N4CCc5ccccc5C4)cc3)nc12	26.0	-0.2	8.3	1.2	62.0*	23.2	·
Cc1cc(NC(=O)Cc2ccccc2)nc2c1c(=O)oc1ccccc12	25.1	1.5	8.8	5.6	74.4*	31.8	·
COc1cc(C2c3cc4c(cc3C(OC3OC5COC(c6cccs6)OC5C(O)C3O)C3COC(=O)C23)OCO4)cc(OC)c1O (centres undefined)	5.3	0.6	7.6	-14.2	93.6*	88.2*	22.0
CCCn1c(Nc2nc3ccccc3n2C)nc2ccccc21	30.5	2.4	8.1	10.1	89.5*	100.2*	53.0*
CCCCSc1nnc2n(CCc3ccccc3)c(=O)c3c4c(sc3n12)COC(C)(C)C4	15.8	3.3	20.2	12.1	55.3*	24.6	·
COc1ccc(OC)c2sc(N(CCCN(C)C)C(=O)c3ccc(S(=O)(=O)N4CCc5ccccc5C4)cc3)nc12	5.5	·	12.1	-0.6	99.4*	99.8*	1.3
COCC(=O)Nc1c(C(=O)Nc2ccccc2OC)oc2ccccc12	21.9	-2.8	12.2	-3.4	-1.0	·	·
O=C(Nc1ccc(S(=O)(=O)NC2=NCCCCC2)cc1)c1ccc(Cl)c([N+](=O)[O-])c1	5.2	-2.2	3.1	15.6	40.0	·	·
CC1(c2nnnn2-c2ccc3c(c2)OCCO3)CCC(=O)N1CCc1ccccc1F (centres undefined)	·	-0.4	·	·	·	·	·
SMILES	tim10-1 inh	MPTP block	TIM10 inh	tim23-1 inh	Mdm2 MdmX PPI	Mdm2 MdmX conf	FLuc counter
O=C(Nc1nc2ccccc2s1)c1ccc(Cl)s1	4.8	2.2	6.9	18.4	-228.5	·	·
CCOC(=O)c1[nH]c2ccc(OC)cc2c1NC(=S)N1CCN(c2cccc(Cl)c2)CC1	12.1	1.2	9.8	3.6	50.2*	21.4	·
Cc1cc2cc(CCNC(=O)C3c4ccccc4Oc4ccccc43)c(=O)[nH]c2cc1C	3.4	·	-5.3	4.0	62.7*	14.4	·
CCn1c(SCC(=O)N2CCN(c3ccccc3)CC2)nc2c([nH]c3ccccc32)c1=O	-15.8	-1.0	-15.5	-10.8	58.4*	27.5	86.1*
c1nc(CCO[C@H]2CCCCO2)cc2cc3c(cc12)OCO3	10.1	-1.1	4.0	23.1	55.6*	34.9	·
Clc1ccc(N2CCN(c3ncnc4c3oc3ccccc34)CC2)cc1	-13.2	38.4	-33.4	-17.4	57.9*	10.1	·
Cc1ccc(C)c(NC(=O)CSc2nc(N)c(NC(=O)c3cccs3)c(=O)[nH]2)c1	·	-1.3	·	·	·	·	·
N#Cc1nc(-c2cccs2)oc1NCc1ccco1	22.8	0.3	-9.4	15.5	-3.4	·	·
O=C(N=Nc1c(O)[nH]c2ccc(Br)cc12)c1ccco1	·	-1.1	·	·	·	·	·
Cc1ccc(C(O)c2ncc(-c3ccc(Cl)cc3)[nH]2)cc1F (centres undefined)	·	4.0	·	·	·	·	·
CCOC(=O)c1c(C)nc2sc3c(=O)n(-c4ccc(C(C)=O)cc4)nnc3c2c1-c1ccc(Cl)cc1	-2.8	6.9	8.4	6.7	71.8*	49.5*	49.2*
Cc1ccc(C(=O)NC(=S)c2c(C)cc3ccccn23)cc1	·	0.1	·	·	·	·	·
CCCC1NC(=O)c2cc3ccccc3cc2-n2c1nc1cc(F)ccc1c2=O (centres undefined)	·	0.1	·	·	·	·	·
Oc1ccc(Br)cc1-c1nc2cnccn2c1NC1CCCC1	29.4	20.0	26.0	33.2	78.6*	57.1*	20.4
COc1cc(/C=C2\N=C(C)OC2=O)cc(OC)c1OC	9.8	0.9	4.0	21.7	12.4	·	·
CCOc1cc(CNCCc2ccc(S(N)(=O)=O)cc2)cc(Cl)c1OCc1ccccc1	-1.2	46.3	26.8	-9.1	67.2*	37.0	52.7*
COc1ccc(-c2nn(-c3ccccc3)cc2C(=O)N2c3ccc(C)cc3C3CN(C)CCC32)cc1 (centres undefined)	16.9	-6.0	35.7	11.6	53.9*	35.5	73.8*
